We go through seven targets from the supplement of paper PMC12819154, “High-throughput peptide-centric local stability assay extends protein–ligand identification to membrane proteins, tissues and bacteria” (Nature Structural & Molecular Biology, 2025).

Sequence of UniProt Q60932 (Q60932 whole entry): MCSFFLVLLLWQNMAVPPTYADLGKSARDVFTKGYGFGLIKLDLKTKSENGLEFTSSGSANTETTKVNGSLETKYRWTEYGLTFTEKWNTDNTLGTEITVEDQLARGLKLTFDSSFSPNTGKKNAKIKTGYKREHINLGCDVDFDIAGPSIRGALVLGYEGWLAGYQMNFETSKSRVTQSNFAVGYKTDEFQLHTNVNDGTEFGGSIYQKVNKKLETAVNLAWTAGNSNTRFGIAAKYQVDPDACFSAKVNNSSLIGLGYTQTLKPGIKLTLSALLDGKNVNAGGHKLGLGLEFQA
Sequence of UniProt Q62393 (Q62393 whole entry): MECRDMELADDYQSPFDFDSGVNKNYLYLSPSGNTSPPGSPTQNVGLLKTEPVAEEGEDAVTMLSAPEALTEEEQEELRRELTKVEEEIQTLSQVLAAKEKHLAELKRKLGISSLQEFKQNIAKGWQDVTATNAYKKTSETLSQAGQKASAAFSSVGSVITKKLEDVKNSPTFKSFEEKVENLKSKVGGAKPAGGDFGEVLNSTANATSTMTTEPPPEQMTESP
Sequence of UniProt P83510 (P83510 whole entry): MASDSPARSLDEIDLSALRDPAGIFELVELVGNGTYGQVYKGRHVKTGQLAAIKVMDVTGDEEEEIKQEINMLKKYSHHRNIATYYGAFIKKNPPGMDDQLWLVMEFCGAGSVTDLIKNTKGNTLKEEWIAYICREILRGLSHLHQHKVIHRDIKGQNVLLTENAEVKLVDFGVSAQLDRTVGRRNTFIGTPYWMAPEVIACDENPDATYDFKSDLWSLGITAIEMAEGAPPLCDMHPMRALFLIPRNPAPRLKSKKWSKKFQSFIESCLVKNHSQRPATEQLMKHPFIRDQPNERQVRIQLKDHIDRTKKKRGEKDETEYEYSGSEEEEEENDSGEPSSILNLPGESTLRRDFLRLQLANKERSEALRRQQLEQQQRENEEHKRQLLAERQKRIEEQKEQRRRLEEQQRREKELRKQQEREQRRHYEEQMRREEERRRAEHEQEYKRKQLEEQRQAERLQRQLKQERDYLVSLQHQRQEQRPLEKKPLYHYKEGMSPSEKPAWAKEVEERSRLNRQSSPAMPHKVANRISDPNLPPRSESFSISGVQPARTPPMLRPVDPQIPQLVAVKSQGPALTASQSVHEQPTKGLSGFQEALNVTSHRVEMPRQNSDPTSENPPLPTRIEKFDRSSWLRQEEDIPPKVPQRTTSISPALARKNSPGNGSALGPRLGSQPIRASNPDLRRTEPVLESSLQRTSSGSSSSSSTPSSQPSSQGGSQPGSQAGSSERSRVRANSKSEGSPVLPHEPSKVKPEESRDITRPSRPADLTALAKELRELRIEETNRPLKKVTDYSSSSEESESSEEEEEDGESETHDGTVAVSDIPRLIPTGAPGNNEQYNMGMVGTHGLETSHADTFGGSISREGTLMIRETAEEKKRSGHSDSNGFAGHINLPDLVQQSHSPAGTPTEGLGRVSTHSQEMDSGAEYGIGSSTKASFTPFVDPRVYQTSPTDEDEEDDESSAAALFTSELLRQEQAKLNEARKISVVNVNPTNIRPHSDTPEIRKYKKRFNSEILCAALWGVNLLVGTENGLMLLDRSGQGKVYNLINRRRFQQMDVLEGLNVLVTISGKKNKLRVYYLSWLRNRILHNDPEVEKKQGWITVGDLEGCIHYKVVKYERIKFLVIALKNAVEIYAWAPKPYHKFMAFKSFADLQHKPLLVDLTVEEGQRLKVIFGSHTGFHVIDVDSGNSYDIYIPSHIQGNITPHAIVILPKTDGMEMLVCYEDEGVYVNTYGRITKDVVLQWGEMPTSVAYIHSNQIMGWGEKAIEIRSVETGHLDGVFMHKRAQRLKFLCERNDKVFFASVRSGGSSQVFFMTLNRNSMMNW
Sequence of UniProt Q925I1 (Q925I1 whole entry): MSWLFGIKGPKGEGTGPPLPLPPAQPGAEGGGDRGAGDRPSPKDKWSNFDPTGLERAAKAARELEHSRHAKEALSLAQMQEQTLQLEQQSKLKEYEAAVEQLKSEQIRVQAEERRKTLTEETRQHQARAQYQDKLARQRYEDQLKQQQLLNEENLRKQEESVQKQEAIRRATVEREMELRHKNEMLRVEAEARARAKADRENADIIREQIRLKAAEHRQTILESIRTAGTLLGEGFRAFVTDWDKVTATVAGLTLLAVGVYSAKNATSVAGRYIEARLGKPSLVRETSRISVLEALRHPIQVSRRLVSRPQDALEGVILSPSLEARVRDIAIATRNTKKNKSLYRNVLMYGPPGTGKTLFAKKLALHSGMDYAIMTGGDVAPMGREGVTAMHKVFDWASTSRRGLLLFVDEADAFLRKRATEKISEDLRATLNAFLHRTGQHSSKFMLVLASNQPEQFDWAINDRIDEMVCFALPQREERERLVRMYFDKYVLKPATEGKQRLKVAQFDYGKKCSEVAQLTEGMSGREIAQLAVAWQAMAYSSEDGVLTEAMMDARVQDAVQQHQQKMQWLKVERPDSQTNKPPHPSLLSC
Sequence of UniProt Q6PF93 (Q6PF93 whole entry): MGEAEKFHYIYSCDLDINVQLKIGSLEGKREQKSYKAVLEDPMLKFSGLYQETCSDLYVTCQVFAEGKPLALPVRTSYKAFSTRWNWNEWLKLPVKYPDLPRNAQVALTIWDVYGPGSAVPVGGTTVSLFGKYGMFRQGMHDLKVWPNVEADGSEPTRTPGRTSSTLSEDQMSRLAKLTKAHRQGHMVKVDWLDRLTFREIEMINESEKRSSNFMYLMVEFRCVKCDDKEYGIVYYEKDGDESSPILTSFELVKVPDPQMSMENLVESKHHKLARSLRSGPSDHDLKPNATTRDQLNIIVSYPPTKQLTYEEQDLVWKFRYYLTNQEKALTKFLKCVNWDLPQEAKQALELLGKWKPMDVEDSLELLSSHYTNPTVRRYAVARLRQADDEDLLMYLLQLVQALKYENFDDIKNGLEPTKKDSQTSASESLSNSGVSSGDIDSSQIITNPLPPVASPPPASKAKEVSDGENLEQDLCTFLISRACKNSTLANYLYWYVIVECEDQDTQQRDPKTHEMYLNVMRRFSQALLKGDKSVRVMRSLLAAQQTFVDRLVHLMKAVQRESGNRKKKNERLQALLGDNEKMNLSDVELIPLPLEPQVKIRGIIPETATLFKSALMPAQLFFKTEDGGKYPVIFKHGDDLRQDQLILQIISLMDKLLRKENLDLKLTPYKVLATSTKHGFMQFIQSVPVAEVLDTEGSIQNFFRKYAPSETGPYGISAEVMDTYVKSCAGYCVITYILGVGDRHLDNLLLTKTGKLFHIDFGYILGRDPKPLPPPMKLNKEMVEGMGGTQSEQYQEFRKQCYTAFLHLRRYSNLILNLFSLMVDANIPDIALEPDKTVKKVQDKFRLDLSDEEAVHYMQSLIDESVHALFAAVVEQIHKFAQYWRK
Sequence of UniProt O35488 (O35488 whole entry): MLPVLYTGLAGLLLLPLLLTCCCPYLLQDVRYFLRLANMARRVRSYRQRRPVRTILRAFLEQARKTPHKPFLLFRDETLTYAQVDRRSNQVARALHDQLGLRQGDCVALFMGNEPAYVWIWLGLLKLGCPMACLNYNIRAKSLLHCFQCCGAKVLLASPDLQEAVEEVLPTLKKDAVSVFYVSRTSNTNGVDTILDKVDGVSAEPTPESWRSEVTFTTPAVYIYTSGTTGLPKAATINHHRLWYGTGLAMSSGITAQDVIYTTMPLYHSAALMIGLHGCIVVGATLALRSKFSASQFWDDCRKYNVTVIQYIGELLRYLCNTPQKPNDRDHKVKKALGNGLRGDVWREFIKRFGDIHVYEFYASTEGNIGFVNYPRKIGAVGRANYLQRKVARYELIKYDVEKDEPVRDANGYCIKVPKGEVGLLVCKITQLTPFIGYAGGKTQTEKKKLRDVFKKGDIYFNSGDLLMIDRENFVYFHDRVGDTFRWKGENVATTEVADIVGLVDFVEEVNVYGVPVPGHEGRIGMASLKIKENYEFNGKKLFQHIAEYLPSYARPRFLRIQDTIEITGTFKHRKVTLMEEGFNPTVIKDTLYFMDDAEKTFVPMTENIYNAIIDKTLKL

Compound in the experiment: CN[C@@H]1C[C@H]2O[C@@](C)([C@@H]1OC)n1c3ccccc3c3c4c(c5c6ccccc6n2c5c31)C(=O)NC4 [staurosporine]
The experiment is described as follows: log2 fold change of tryptic peptide abundance, ligand vs vehicle (limited proteolysis) (log2 ratio); higher = more trypsin-susceptible (destabilized). The following applies: ligand concentration: 20 uM; sample: mouse liver crude lysate; replicate design: treated separately.
With “UniProt Q60932 (peptide sequence: LTFDSSFSPNTGKK, peptide start residue: 110)”, the log2 fold change was -0.605.

Turning to “UniProt Q6PF93 (peptide sequence: LQALLGDNEK, peptide start residue: 573)”, the log2 fold change is -0.345.

“UniProt Q01705 (peptide sequence: QWTQQHLDAADLR, peptide start residue: 1832)”: the log2 fold change was -0.742.

Take “UniProt Q925I1 (peptide sequence: LGKPSLVR, peptide start residue: 278)”: the log2 fold change came to 0.434.

On to “UniProt P83510 (peptide sequence: NIATYYGAFIK, peptide start residue: 81)”, for which the log2 fold change is -0.608.

With “UniProt O35488 (peptide sequence: YELIKYDVEKDEPVR, peptide start residue: 394)”, the log2 fold change turned out to be 0.821.

In the case of “UniProt Q62393 (peptide sequence: GWQDVTATNAYK, peptide start residue: 125)”, the log2 fold change worked out at 0.581.
